Assay results taken from the supplement of paper PMC12340641.
Where a name gives a salt, the structure may show the parent alone.

Assays:
[1] = molecular target: IKZF1 (dCK*-IKZF1 fusion in HEK293FT) (UniProt Q13422); assay: inhibition of IKZF1 HTRF signal (DMSO = 0%, pomalidomide 10 uM = 100%); higher = lower IKZF1 protein level; settings: compound concentration: 5 uM, overnight (~20 h)
Method in brief: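 HEK293FT cells stably expressing a dCK*-IKZF1 fusion (2000/well, 384-well) were treated overnight at 37 °C with 5 μM compound in single wells. They were then lysed 30 min at room temperature, and lysate was incubated overnight with a commercial HTRF total-IKZF1 antibody kit. The time-resolved FRET ratio (665/620 nm) was background-subtracted. Percent inhibition of IKZF1 signal was normalised per plate to vehicle (0%) and a reference degrader (100%).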

HEK293FT dCK*-only = assay: relative growth in counter assay (no AraC = 100%, AraC + DMSO = 0%); higher = more growth rescue independent of IKZF1; settings: compound concentration: 5 uM; AraC concentration: 0.3 uM; overnight pretreatment + 4 days AraC
Method in brief: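 In 384-well plates, 300 HEK293FT cells per well expressing an engineered kinase construct alone got 5 μM compound 2 h after seeding. After overnight at 37 °C, 0.3 μM nucleoside suicide substrate plus medium was applied for 4 days. Counting of Hoechst 33342-stained nuclei by imaging on day 5 was normalised per plate, with 100% for no-substrate wells and 0% for substrate plus vehicle.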

HEK293FT dCK*-IKZF1 = assay: relative growth recovery (pomalidomide 10 uM = 100%, DMSO = 0%); higher = more growth rescue (IKZF1 fusion degradation); settings: compound concentration: 5 uM; AraC concentration: 0.3 uM; overnight pretreatment + 4 days AraC
Method in brief: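 On day 5, whole-well imaging was used to count Hoechst 33342-stained nuclei of HEK293FT cells stably carrying a deoxycytidine kinase–IKZF1 fusion. These cells had received 5 μM compound 2 h after seeding, followed after overnight at 37 °C by a nucleoside suicide substrate at 0.3 μM plus medium for 4 days. Growth recovery was normalised on each plate against a reference degrader and vehicle, which defined 100% and 0%, and values are duplicate means from separate days.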

Sequence of IKZF1 (dCK*-IKZF1 fusion in HEK293FT) (Q13422 whole entry, looked up, the tested form may be a part): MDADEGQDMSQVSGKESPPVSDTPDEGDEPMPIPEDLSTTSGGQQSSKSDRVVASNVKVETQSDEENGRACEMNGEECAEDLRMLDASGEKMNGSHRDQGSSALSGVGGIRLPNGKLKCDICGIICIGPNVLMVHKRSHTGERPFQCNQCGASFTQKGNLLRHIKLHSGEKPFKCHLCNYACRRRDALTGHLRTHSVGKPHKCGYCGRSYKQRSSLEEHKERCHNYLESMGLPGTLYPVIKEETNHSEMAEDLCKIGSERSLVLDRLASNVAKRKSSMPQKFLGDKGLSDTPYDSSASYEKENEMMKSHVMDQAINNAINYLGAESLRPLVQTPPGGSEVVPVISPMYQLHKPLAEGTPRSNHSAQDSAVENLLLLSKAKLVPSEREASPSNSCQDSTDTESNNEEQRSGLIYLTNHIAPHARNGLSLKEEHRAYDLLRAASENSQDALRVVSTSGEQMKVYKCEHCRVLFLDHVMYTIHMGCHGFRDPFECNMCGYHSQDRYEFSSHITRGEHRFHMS

COc1ccc(-c2ccc3c(N4CCOCC4)nc(N4C[C@@H](C)O[C@@H](C)C4)nc3n2)cc1CO
inhibition of IKZF1 HTRF signal [1]: 14.5%
relative growth in counter assay (HEK293FT dCK*-only): -14%
relative growth recovery (HEK293FT dCK*-IKZF1): -6.47%

CCCCCNC(=N)N/N=C/c1c[nH]c2ccc(OC)cc12
inhibition of IKZF1 HTRF signal [1]: -1.99%
relative growth in counter assay (HEK293FT dCK*-only): -5.1%
relative growth recovery (HEK293FT dCK*-IKZF1): -2.16%

CCOC(=O)Nc1ccc2c(c1)N(C(=O)CCN1CCOCC1)c1ccccc1S2 [moracizine]
inhibition of IKZF1 HTRF signal [1]: -24.3%
relative growth in counter assay (HEK293FT dCK*-only): -9.21%
relative growth recovery (HEK293FT dCK*-IKZF1): -0.545%

Clc1ccc(C(Cn2ccnc2)OCc2ccc(Sc3ccccc3)cc2)c(Cl)c1 (stereo not given) [Fenticonazole nitrate]
inhibition of IKZF1 HTRF signal [1]: -51.2%
relative growth in counter assay (HEK293FT dCK*-only): -4.73%
relative growth recovery (HEK293FT dCK*-IKZF1): 0.87%

Oc1c(CN2CCCC2)cc(COCc2ccccc2)c2cccnc12
inhibition of IKZF1 HTRF signal [1]: -11.1%
relative growth in counter assay (HEK293FT dCK*-only): -34.9%
relative growth recovery (HEK293FT dCK*-IKZF1): -13.4%

Cc1ccccc1N=Nc1ccc(N=Nc2c(O)ccc3ccccc23)c(C)c1 [Solvent Red 24]
inhibition of IKZF1 HTRF signal [1]: 13.9%
relative growth in counter assay (HEK293FT dCK*-only): -1.17%
relative growth recovery (HEK293FT dCK*-IKZF1): -0.495%

O=C(Nc1cnc(Cl)nc1)c1ccc(F)c(F)c1
inhibition of IKZF1 HTRF signal [1]: -25.3%
relative growth in counter assay (HEK293FT dCK*-only): 1.83%
relative growth recovery (HEK293FT dCK*-IKZF1): 4.13%

Cc1cc(C)nc(NS(=O)(=O)c2ccc(NC(=S)NC(=O)COc3ccc(Br)cc3Cl)cc2)n1
inhibition of IKZF1 HTRF signal [1]: -36.5%
relative growth in counter assay (HEK293FT dCK*-only): 0.75%
relative growth recovery (HEK293FT dCK*-IKZF1): 1.03%

CC(C)c1ccc(NC(=O)Cn2cnc3c2c(=O)n(C)c(=O)n3C)cc1
inhibition of IKZF1 HTRF signal [1]: 12.2%
relative growth in counter assay (HEK293FT dCK*-only): -3.63%
relative growth recovery (HEK293FT dCK*-IKZF1): -1.03%

C=C1C(=O)O[C@@H]2[C@H]3O[C@]3(C)CC/C=C(\C)CC[C@@H]12 [parthenolide-(alternate-stereo)]
inhibition of IKZF1 HTRF signal [1]: -27.7%
relative growth in counter assay (HEK293FT dCK*-only): -34.4%
relative growth recovery (HEK293FT dCK*-IKZF1): -12.4%

O=C(O)c1cc([N+](=O)[O-])ccc1NCCCc1ccccc1
inhibition of IKZF1 HTRF signal [1]: -22.5%
relative growth in counter assay (HEK293FT dCK*-only): -2.81%
relative growth recovery (HEK293FT dCK*-IKZF1): -1.86%

CNC(=O)c1cccc(-c2ccc3c(N4CCOC[C@@H]4C)nc(N4CCOC[C@@H]4C)nc3n2)c1 [Vistusertib (AZD2014)]
inhibition of IKZF1 HTRF signal [1]: 69.4%
relative growth in counter assay (HEK293FT dCK*-only): -33%
relative growth recovery (HEK293FT dCK*-IKZF1): -12.9%

CC[C@@]1(O)C(=O)OCc2c1cc1n(c2=O)Cc2cc3cc(O)ccc3nc2-1 [10-Hydroxycamptothecin]
inhibition of IKZF1 HTRF signal [1]: 38.4%
relative growth in counter assay (HEK293FT dCK*-only): -34%
relative growth recovery (HEK293FT dCK*-IKZF1): -13.2%

O=C1CCC(N2C(=O)c3ccccc3C2=O)C(=O)N1 (stereo not given) [thalidomide]
inhibition of IKZF1 HTRF signal [1]: -17.1%
relative growth in counter assay (HEK293FT dCK*-only): 0.97%
relative growth recovery (HEK293FT dCK*-IKZF1): 1.01%

Cc1cc(N)c2ccccc2[n+]1CCCCCCCCCC[n+]1c(C)cc(N)c2ccccc21
inhibition of IKZF1 HTRF signal [1]: -29.5%
relative growth in counter assay (HEK293FT dCK*-only): -14.5%
relative growth recovery (HEK293FT dCK*-IKZF1): -3.15%

CN1CCCC(CC2c3ccccc3Sc3ccccc32)C1 (stereo not given) [metixene]
inhibition of IKZF1 HTRF signal [1]: -23.4%
relative growth in counter assay (HEK293FT dCK*-only): 2.04%
relative growth recovery (HEK293FT dCK*-IKZF1): 1.64%

Oc1cc(CNC(=S)/C=C/c2cc(O)c(O)c(Br)c2)cc(O)c1O
inhibition of IKZF1 HTRF signal [1]: -32.2%
relative growth in counter assay (HEK293FT dCK*-only): -34.9%
relative growth recovery (HEK293FT dCK*-IKZF1): -11.9%

CC(C)CCN1c2nc(Nc3cc(F)c(O)c(F)c3)ncc2N(C)C(=O)C1C (stereo not given)
inhibition of IKZF1 HTRF signal [1]: -50.7%
relative growth in counter assay (HEK293FT dCK*-only): -32.3%
relative growth recovery (HEK293FT dCK*-IKZF1): -11.3%

O=C1NC(=O)/C(=C/c2ccc(-c3ccc(F)cc3O)o2)S1
inhibition of IKZF1 HTRF signal [1]: -15.8%
relative growth in counter assay (HEK293FT dCK*-only): -7.95%
relative growth recovery (HEK293FT dCK*-IKZF1): -0.795%

Oc1c(Cl)cc(Cl)c(Cl)c1Cc1c(O)c(Cl)cc(Cl)c1Cl
inhibition of IKZF1 HTRF signal [1]: -36%
relative growth in counter assay (HEK293FT dCK*-only): -1.16%
relative growth recovery (HEK293FT dCK*-IKZF1): 0.025%

CN(C)CCCN1c2ccccc2Sc2ccc(Cl)cc21 [Chlorpromazine HCl]
inhibition of IKZF1 HTRF signal [1]: -4.4%
relative growth in counter assay (HEK293FT dCK*-only): -6.37%
relative growth recovery (HEK293FT dCK*-IKZF1): -2.69%

CC(C)(C)c1cc(O)c(C(C)(C)C)cc1O
inhibition of IKZF1 HTRF signal [1]: -31.7%
relative growth in counter assay (HEK293FT dCK*-only): -0.82%
relative growth recovery (HEK293FT dCK*-IKZF1): -0.575%

CCCCCCCCCCCCCCCC[N+](C)(C)C
inhibition of IKZF1 HTRF signal [1]: 22.3%
relative growth in counter assay (HEK293FT dCK*-only): -33.4%
relative growth recovery (HEK293FT dCK*-IKZF1): -11.7%

Cc1ncsc1-c1ccc(CNC(=O)[C@@H]2C[C@@H](O)CN2C(=O)[C@@H](NC(=O)COCCOCCOCCOc2ccc(-c3ccc4ncnc(Nc5ccc(OCc6cccc(F)c6)c(Cl)c5)c4c3)cc2)C(C)(C)C)cc1
inhibition of IKZF1 HTRF signal [1]: 13.3%
relative growth in counter assay (HEK293FT dCK*-only): 18%
relative growth recovery (HEK293FT dCK*-IKZF1): 4.09%

CCCCCCCCCCCCCCCC[N+](C)(C)Cc1ccccc1 [Benzyldimethylhexadecylammonium chloride hydrate]
inhibition of IKZF1 HTRF signal [1]: 20.2%
relative growth in counter assay (HEK293FT dCK*-only): -20.7%
relative growth recovery (HEK293FT dCK*-IKZF1): -4.92%

Cc1ccc2c(=O)c3ccccc3n(CCCN)c2c1C
inhibition of IKZF1 HTRF signal [1]: -12.2%
relative growth in counter assay (HEK293FT dCK*-only): -35.5%
relative growth recovery (HEK293FT dCK*-IKZF1): -14.4%

O=C(Nc1ccc(F)cc1)N1CCc2ccccc2C1c1ccc(C(F)(F)F)cc1 (stereo not given)
inhibition of IKZF1 HTRF signal [1]: -25.5%
relative growth in counter assay (HEK293FT dCK*-only): 4.9%
relative growth recovery (HEK293FT dCK*-IKZF1): -0.27%

COc1cc2ncnc(Nc3ccc(F)c(Cl)c3)c2cc1OCCCCCOCCOCCC(=O)N[C@H](C(=O)N1C[C@H](O)C[C@H]1C(=O)NCc1ccc(-c2scnc2C)cc1)C(C)(C)C [Gefitinib-based PROTAC 3]
inhibition of IKZF1 HTRF signal [1]: 15.5%
relative growth in counter assay (HEK293FT dCK*-only): 41.4%
relative growth recovery (HEK293FT dCK*-IKZF1): 55.5%

CCN(CC)c1ccc(C(=C2C=CC(=[N+](CC)CC)C=C2)c2ccccc2)cc1 [Brilliant Green]
inhibition of IKZF1 HTRF signal [1]: 79.8%
relative growth in counter assay (HEK293FT dCK*-only): -35%
relative growth recovery (HEK293FT dCK*-IKZF1): -14.4%

CNC[C@H](O)c1ccc(O)c(O)c1
inhibition of IKZF1 HTRF signal [1]: -26.9%
relative growth in counter assay (HEK293FT dCK*-only): -15.6%
relative growth recovery (HEK293FT dCK*-IKZF1): -7%
